# Source: PubChem BioAssay
# Only some compounds are listed: those with a hit (about 2.4% of all), similar ones and a draw of the others.
# Pol kappa inh-1: qHTS for Inhibitors of Polymerase Kappa; DNA polymerase kappa (Homo sapiens), Q9UBT6; purified Pol kappa, fluorescent DNA synthesis assay, 10 min; Potency, µM (top dose mostly 107 µM), for the others: at the highest dose activity, negative = inhibition, actives largely listed as inhibitors; actives 0.53% (n = 400,000); AID 588579, 2011; further: potency means the concentration at half of the fitted maximal effect; on the % scale 0 is the no-effect control and ±100 the full control effect
#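 Activity was followed as the change in fluorescence between reads at 0 and 10 min after starting the reaction with 50 nM substrate. Beforehand, 10 nM polymerase had been preincubated with compound for 15 min at room temperature.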
# APE1 inh: qHTS Assay for Inhibitors of the Human Apurinic/apyrimidinic Endonuclease 1 (APE1). actives 0.35% (n = 350,000). recombinant APE1, TAMRA/BHQ-2 abasic DNA cleavage fluorescence. Potency, µM (top dose mostly 65.8 µM), for inactives: at the highest dose activity change, negative = inhibition, usual class: inhibitors. DNA repair nuclease/redox regulator APEX1 (Homo sapiens), P27695;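 further: potency means the concentration at half of the fitted maximal effect; plate controls were vehicle for no effect and reference inhibitor for full effect; nearly all actives have a fitted effect of over 55% in size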
# Target sequence (P27695 whole entry, looked up): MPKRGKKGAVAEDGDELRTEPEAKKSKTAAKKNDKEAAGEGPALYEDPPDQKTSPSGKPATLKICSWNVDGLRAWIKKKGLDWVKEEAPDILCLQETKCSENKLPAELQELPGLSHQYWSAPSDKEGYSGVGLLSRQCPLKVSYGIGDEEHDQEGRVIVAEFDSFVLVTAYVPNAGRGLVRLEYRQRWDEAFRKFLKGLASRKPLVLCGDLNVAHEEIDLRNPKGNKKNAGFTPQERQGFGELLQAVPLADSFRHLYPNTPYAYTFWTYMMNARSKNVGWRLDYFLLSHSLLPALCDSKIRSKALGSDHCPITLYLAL
#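 Enzyme (0.75 nM final) and test compound are incubated 15 min at room temperature before adding 50 nM quenched THF abasic-site duplex. Cleavage dequenches TAMRA, followed at 525/598 nm over three reads one minute apart.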
# Pol beta inh: qHTS Assay for Inhibitors of DNA Polymerase Beta. P06746. Pol beta primer extension/strand displacement, fluorescence kinetic. Potency, µM (top dose mostly 114 µM), for the others: at the highest dose activity change, negative = inhibition, most hits filed as inhibitors. actives 1.3% (n = 340,000). AID 485314, 2010; further: potency means the concentration at half of the fitted maximal effect; on the % scale 0 is the no-effect control and ±100 the full control effect
#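 Reaction started by 50 nM substrate onto compound-treated Pol beta (10 nM, 15 min preincubation, room temperature); plates read at 0 min and 10 min. Normalized concentration-effect data fitted by four-parameter Hill equation.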
# Pol eta inh-1: qHTS for Inhibitors of Polymerase Eta. DNA polymerase eta (Homo sapiens), Q9Y253. recombinant Pol eta, fluorescent DNA replication assay. Potency, µM (highest dose often 114 µM), for the others: at the highest dose activity change, negative = inhibition, usual class: inhibitors. actives 1.2% (n = 390,000); further: potency means the concentration at half of the fitted maximal effect; on the % scale 0 is the no-effect control and ±100 the full control effect
#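 Pol eta (10 nM) was preincubated with compounds for 15 min at room temperature, after which fluorescent replication substrate (50 nM final) was added to start the reaction. Fluorescence was read kinetically at 0 and 10 min.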
# POLI inh: qHTS for Inhibitors of Polymerase Iota; DNA polymerase iota (Homo sapiens), Q9UNA4; Pol iota fluorescent replication assay, 10 min; Potency, µM (series often up to 115 µM), for the others: top-dose activity, negative = inhibition, usual class: inhibitors; actives 1% (n = 390,000); AID 588590, 2011; further: potency means the concentration at half of the fitted maximal effect
#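 Pol iota at 10 nM preincubated 15 min with compounds at room temperature; reaction started with fluorescent substrate, 50 nM final. Fluorescence read kinetically at 0 and 10 min; buffer-only wells as negative control.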
# GLS inhibitor: qHTS for Inhibitors of Glutaminase (GLS); GLS enzymatic activity, qHTS titration; actives 0.21% (n = 410,000); Glutaminase kidney isoform, mitochondrial (Homo sapiens), O94925; Potency, µM (top dose mostly 45.5 µM), inactives show at the highest dose activity change, negative = inhibition, most hits filed as inhibitors; further: potency means the concentration at half of the fitted maximal effect; on the % scale 0 is the no-effect control and ±100 the full control effect
#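 hKGA in 45 mM KH2PO4 (pH 8.2), 0.02% Tween-20 with compound, then 1mM L-Glutamine (stock as added) plus glutamate oxidase/HRP/Amplex red coupling mix. Fluorescence read initially and after 30 min at RT; signal change reflects glutamate formation.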
# GALK confirm: Confirmation Assay for Inhibitors of Human Galactokinase (GALK) | AID 2015, 2009 | actives 70% (n = 150) | shares compounds with Pol eta inh-1 | purified GALK, Kinase-Glo ATP depletion luminescence | Potency, µM (series often up to 115 µM), for inactives: at the top dose activity, negative = inhibition, actives largely listed as inhibitors
# Target sequence (P51570 whole entry, looked up): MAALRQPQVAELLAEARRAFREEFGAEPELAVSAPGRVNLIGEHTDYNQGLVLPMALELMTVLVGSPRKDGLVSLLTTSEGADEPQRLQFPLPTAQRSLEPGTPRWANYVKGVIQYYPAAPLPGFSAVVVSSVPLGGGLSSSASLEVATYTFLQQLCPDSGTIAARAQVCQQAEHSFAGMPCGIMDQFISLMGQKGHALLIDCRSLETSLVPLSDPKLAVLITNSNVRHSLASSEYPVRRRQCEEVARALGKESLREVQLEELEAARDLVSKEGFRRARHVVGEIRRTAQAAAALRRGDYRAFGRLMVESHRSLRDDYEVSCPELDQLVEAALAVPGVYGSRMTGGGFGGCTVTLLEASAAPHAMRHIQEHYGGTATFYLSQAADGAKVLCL
# GALK redox cs: Confirmatory Assay for Inhibitors of Human Galactokinase (GALK): Phenol-HRP redox assay counterscreen. actives 40% (n = 150). shares compounds with Pol eta inh-1. Potency, µM (highest dose often 115 µM), for the others: at the highest dose activity change, negative = H2O2 signal, hits mostly inhibitors. Phenol red-HRP H2O2 redox cycling, absorbance 600 nm
# HEK293 viability: Secondary Assay for Inhibitors of Human Galactokinase (GALK): HEK-293 Cell Viability Assay | AID 2547, 2010 | Potency, µM (series often up to 46.1 µM), without a hit: at the top dose activity change, negative = cytotoxicity, most hits filed as inhibitors | HEK-293 viability, ATP luminescence (CellTiter-Glo), 24/48 h | actives 10% (n = 170) | shares compounds with Pol eta inh-1; further: potency means the concentration at half of the fitted maximal effect; on the % scale 0 is the no-effect control and ±100 the full control effect
# Pol kappa inh-2: qHTS for Inhibitors of Polymerase Kappa: Confirmatory Assay for Cherry-picked Compounds; shares compounds with Pol eta inh-1; purified Pol-kappa, fluorescent strand-displacement substrate; Potency, µM, hits mostly inhibitors; actives 76% (n = 920); AID 720501, 2013; further: potency means the concentration at half of the fitted maximal effect
# Pol eta inh-2: qHTS for Inhibitors of Polymerase Eta: Confirmatory Assay for Cherry-picked Compounds; shares compounds with Pol eta inh-1; AID 720502, 2013; actives 64% (n = 2,600); Potency, µM, actives largely listed as inhibitors; Pol eta primer extension, TAMRA/BHQ fluorescence, 10 min; further: potency means the concentration at half of the fitted maximal effect
# * marks the source's active call; other numbers are inactive results; u = inconclusive; x = no result given; [ ] = another dose, or the depositor's remark. The call rests on the fitted dose curve; in most records, active means well fitted curve in the direction sought with a large enough effect; inconclusive means small, poorly fitted or top-dose-only effect, or another doubt; inactive means no such curve, though single readings can be large; an effect the other way counts as inactive or inconclusive.
SMILES,Pol kappa inh-1,APE1 inh,Pol beta inh,Pol eta inh-1,POLI inh,GLS inhibitor,Pol kappa inh-2,Pol eta inh-2,others
O=C1C=CC(=O)N1c1cccc2cccnc12,89.1µM*,x,x,28.2µM*,u,-4.6%,u,75.7*,
Cc1c(C(=O)O)cccc1-c1ccc(/C=N/n2cnnc2)o1,89.1µM*,-24.5%,25.1µM*,20µM*,35.5µM*,u,15*,47.8*,
Cc1ccn2cc(CC(=O)O)nc2c1,u,u,12.6µM*,14.1µM*,u,u,x,67.5*,
O=C(COc1ccccc1Cl)Nc1ccc(-c2nc3ccccc3s2)cc1,-3.2%,x,-21.1%,-16.4%,35.2%,-9.2%,x,x,
O=C1C=C(N(CCO)Cc2ccccc2)c2ccccc2C1=O,-12.8%,-1.5%,-17.2%,20µM*,4.47µM*,5.4%,x,x,GALK confirm=11.9µM*;GALK redox cs=5.95µM*;HEK293 viability=-2.0%
c1cnc2c(c1)ccc1cccnc12,-5.5%[60.1 µM],-1.1%,10.4%[57.1 µM],1.3%[57.1 µM],-6.0%[58.9 µM],-12.5%,x,x,
O=[N+]([O-])c1ccc(N(CC(O)CN2CCCCC2)S(=O)(=O)c2ccccc2)cc1 (stereo unspecified),-4.3%,21.8%,4.7%,-18.2%,52.7%,0.5%,x,x,
Cc1ccc(S(=O)(=O)c2nc(-c3ccco3)oc2SC(C)C)cc1,-24.0%,31.3%,-11.4%,89.1µM*,u,-0.9%,u,u,
CCC(=O)N1CCc2cc(Br)cc(S(=O)(=O)CCC(=O)NCCc3ccccc3Cl)c21,-18.9%,x,u,u,-14.6%,-9.9%,33.6*,75.7*,
Cc1cc(C)nc(SCc2ccc(C(=O)N/N=C/c3ccc(C(=O)O)cc3)cc2)n1,-11.2%,3.3%,0.1%,2.7%,65.0%,-4.3%,x,x,
CC1=NN(c2nc(-c3ccccc3)cs2)C(=O)C1,-36.2%,-8.2%,-1.3%,50.1µM*,u,23.3%,x,u,
C=C1CCC[C@]2(C)C[C@H]3OC(=O)C(CN(C)CC(OC)OC)[C@H]3CC12 (stereo partly specified),5.1%,-0.3%,39.5%,-14.7%,22.9%,8.0%,x,x,
N#Cc1c(NC(=O)COC(=O)c2ccc(O)cc2O)sc2c1CCC2,79.4µM*,11.9µM*,x,20µM*,u,u,x,u,
OCCOCCn1c(C(CO)Nc2nc(-c3ccc(Cl)cc3)cs2)nc2ccccc21 (stereo unspecified),-19.7%,x,x,-7.1%,u,-9.1%,x,x,
O=C(Nc1cccnc1)c1ccc(NS(=O)(=O)c2cc([N+](=O)[O-])ccc2Cl)cc1,-52.0%,-6.6%,u,22.4µM*,u,-8.3%,x,75.7*,
Cc1ccc(NS(=O)(=O)c2cc(NC(=O)C(C)Oc3ccccc3)ccc2C)c(C)c1 (stereo unspecified),4.3%,0.6%,15.8%,u,0.4%,-6.3%,x,x,GALK confirm=-9.3%;GALK redox cs=9.1%;HEK293 viability=-10.9%
S=c1nc(NCc2cccc(Cl)c2)c2ccccc2[nH]1,10.9%,54.3%,-8.3%,0.7%,22.9%,0.1%,x,x,
COc1cc(/C=C2\C(=N)N3N=C(S(=O)(=O)CC(C)C)SC3=NC2=O)ccc1OC(=O)c1ccco1,x,-4.1%,-22.2%,x,x,x,x,x,GALK confirm=26.6µM*;GALK redox cs=-3.7%;HEK293 viability=3.4%
CC(C)Cn1c(NCCN(C)C)nc2c1c(=O)[nH]c(=O)n2C,-10.2%[60.1 µM],9.3%,7.9%,-2.2%,12.1%,42.6%,x,x,
O=c1c2ccc(Cl)cc2nc2n1CC/C2=C\c1cccc(O)c1,-4.7%,-7.0%,29.1%,-17.9%,6.3%,-0.9%,x,x,
Cc1ccc(-c2cc(C(=O)Nc3cccnc3)c3ccccc3n2)o1,-15.1%[60.1 µM],3.7%,u,44.7µM*,u,45.0%,x,u,
Cc1ccc(S(=O)(=O)Nc2ccccc2C(=O)Nc2nc(-c3ccc(F)cc3)cs2)cc1,u,-4.3%,8.9%,89.1µM*,u,13.7%,x,u,
O=C1CCCC(O)=C1Sc1ccccc1C(=O)O,u,u,10µM*,8.91µM*,31.6µM*,-6.4%,x,60.1*,
Cc1cccc(C)c1OCC(C)N (stereo unspecified),3.6%[60.1 µM],-0.8%,-2.7%[57.1 µM],-1.0%[57.1 µM],-4.3%[58.9 µM],-16.7%,x,x,
O=C(c1ccc2c(c1)N(Cc1cccc(F)c1)C(=O)c1ccccc1S2)N1CCCC1,1.5%[60.1 µM],x,39.8µM*,79.4µM*,79.4µM*,-8.7%,u,u,
Cn1c(=O)c(Nc2ccc(O)cc2)c2c3c(cccc31)C(=O)c1ccccc1-2,u,7.9%,31.6µM*,14.1µM*,15.8µM*,5.1%,x,u,
COc1cc(/C=C2\SC(=S)N(Nc3ncc(C(F)(F)F)cc3Cl)C2=O)ccc1O,-33.9%,u,14.1µM*,u,14.1µM*,u,u,x,
